Assay results from the supplement of paper PMC10849652.
Targets with a hit are over-represented here; the source holds about 7,900 in all. About 0.6% of all pairs of compound and target were hits. Unmarked numbers belong to inactive results.

How the values were obtained:
Assay in all cases: log2 fold change, soluble protein after heating vs DMSO (PISA); higher = thermal stabilisation; K562 cells, 10 uM, 30 min; active = over 0.2 and 3.5 SD of the protein, either way, in both replicates (recomputed)
bafetinib = compound: Cc1ccc(NC(=O)c2ccc(CN3CC[C@H](N(C)C)C3)c(C(F)(F)F)c2)cc1Nc1nccc(-c2cncnc2)n1 [bafetinib]
Method in brief: (§1)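 Quantification of soluble protein used TMTpro 16plex LC-MS/MS, with channel sums equalised. Samples were the supernatant after 21,000xg for 90 min of pooled aliquots from K562 cells (2×10^6 cells/mL) treated with 10 μM compound for 30 min, heated for 3 min over 48°C-58°C, and extracted in PBS with 0.5% NP-40 at 4°C. Values, from duplicates, describe thermal stability against control samples on a log2 fold-change scale.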

[1] = compound: Cc1cccc(CC(=O)N2CCc3c2ccc(-c2cn(C)c4ncnc(N)c24)c3F)n1
Method in brief: as §1

nilotinib = compound: Cc1cn(-c2cc(NC(=O)c3ccc(C)c(Nc4nccc(-c5cccnc5)n4)c3)cc(C(F)(F)F)c2)cn1 [nilotinib]
Method in brief: as §1

[2] = compound: Cc1nc(Nc2n[nH]c3c2CN(C(=O)N[C@H](CN(C)C)c2ccccc2)C3(C)C)c2sccc2n1
Method in brief: as §1

dasatinib = compound: Cc1nc(Nc2ncc(C(=O)Nc3c(C)cccc3Cl)s2)cc(N2CCN(CCO)CC2)n1 [dasatinib]
Method in brief: as §1

[3] = compound: Cc1ncc(-c2ccnc(Nc3ccc(S(C)(=O)=O)cc3)n2)n1C(C)C
Method in brief: as §1

[4] = compound: Cn1cc(-c2ccc3c(c2)CCN3C(=O)Cc2cccc(C(F)(F)F)c2)c2c(N)ncnc21
Method in brief: as §1

[5] = compound: Cn1cc(-c2ccc3nnc(C(F)(F)c4ccc5ncccc5c4)n3n2)cn1
Method in brief: as §1

tipifarnib = compound: Cn1cncc1[C@@](N)(c1ccc(Cl)cc1)c1ccc2c(c1)c(-c1cccc(Cl)c1)cc(=O)n2C [tipifarnib]
Method in brief: as §1

mubritinib = compound: FC(F)(F)c1ccc(/C=C/c2nc(COc3ccc(CCCCn4ccnn4)cc3)co2)cc1 [mubritinib]
Method in brief: as §1

[6] = compound: NC(=O)c1cnc(N[C@@H]2CCCC[C@@H]2N)nc1Nc1cccc(-n2nccn2)c1
Method in brief: as §1

[7] = compound: NC1(c2ccc(-c3nc4ccn5c(=O)[nH]nc5c4cc3-c3ccccc3)cc2)CCC1
Method in brief: as §1

[8] = compound: NCC(=O)Nc1ccc(-n2nc(C(F)(F)F)cc2-c2ccc3c(ccc4ccccc43)c2)cc1
Method in brief: as §1

vorinostat = compound: O=C(CCCCCCC(=O)Nc1ccccc1)NO [vorinostat]
Method in brief: as §1

citarinostat = compound: O=C(CCCCCCNC(=O)c1cnc(N(c2ccccc2)c2ccccc2Cl)nc1)NO [citarinostat]
Method in brief: as §1

silmitasertib = compound: O=C(O)c1ccc2c(c1)nc(Nc1cccc(Cl)c1)c1ccncc12 [silmitasertib]
Method in brief: as §1

[9] = compound: O=C1NC(=O)C(c2cnc3ccccn23)=C1c1cn2c3c(cc(F)cc13)CN(C(=O)N1CCCCC1)CC2
Method in brief: as §1

[10] = compound: c1cc(OCCN2CCCCC2)cc(-c2n[nH]c3ccc(-c4nnc[nH]4)cc23)c1
Method in brief: as §1

[11] = compound: NC(=O)Nc1cc(-c2cccc(F)c2)sc1C(=O)N[C@H]1CCCNC1
Method in brief: as §1

entinostat = compound: Nc1ccccc1NC(=O)c1ccc(CNC(=O)OCc2cccnc2)cc1 [entinostat]
Method in brief: as §1

Chain of UniProt Q9UNK9 (Q9UNK9 whole entry, looked up): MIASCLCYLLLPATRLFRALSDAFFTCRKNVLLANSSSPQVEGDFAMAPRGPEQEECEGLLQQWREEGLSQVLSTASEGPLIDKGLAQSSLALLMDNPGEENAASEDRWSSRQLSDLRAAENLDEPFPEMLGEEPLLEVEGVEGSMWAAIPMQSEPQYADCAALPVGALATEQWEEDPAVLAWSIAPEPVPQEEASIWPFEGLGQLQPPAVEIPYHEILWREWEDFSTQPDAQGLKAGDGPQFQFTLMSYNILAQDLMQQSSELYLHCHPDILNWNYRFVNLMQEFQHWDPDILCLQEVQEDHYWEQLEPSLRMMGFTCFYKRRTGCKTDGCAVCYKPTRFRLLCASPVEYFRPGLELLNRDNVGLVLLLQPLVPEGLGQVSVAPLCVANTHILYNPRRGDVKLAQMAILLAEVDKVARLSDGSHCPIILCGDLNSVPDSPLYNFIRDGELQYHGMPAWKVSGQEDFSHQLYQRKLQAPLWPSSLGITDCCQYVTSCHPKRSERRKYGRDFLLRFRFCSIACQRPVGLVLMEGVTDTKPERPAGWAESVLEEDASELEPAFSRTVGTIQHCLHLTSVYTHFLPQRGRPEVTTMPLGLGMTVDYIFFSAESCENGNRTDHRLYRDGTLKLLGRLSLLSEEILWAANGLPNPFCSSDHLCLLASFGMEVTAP
Chain of UniProt Q9UKU0 (Q9UKU0 whole entry, looked up): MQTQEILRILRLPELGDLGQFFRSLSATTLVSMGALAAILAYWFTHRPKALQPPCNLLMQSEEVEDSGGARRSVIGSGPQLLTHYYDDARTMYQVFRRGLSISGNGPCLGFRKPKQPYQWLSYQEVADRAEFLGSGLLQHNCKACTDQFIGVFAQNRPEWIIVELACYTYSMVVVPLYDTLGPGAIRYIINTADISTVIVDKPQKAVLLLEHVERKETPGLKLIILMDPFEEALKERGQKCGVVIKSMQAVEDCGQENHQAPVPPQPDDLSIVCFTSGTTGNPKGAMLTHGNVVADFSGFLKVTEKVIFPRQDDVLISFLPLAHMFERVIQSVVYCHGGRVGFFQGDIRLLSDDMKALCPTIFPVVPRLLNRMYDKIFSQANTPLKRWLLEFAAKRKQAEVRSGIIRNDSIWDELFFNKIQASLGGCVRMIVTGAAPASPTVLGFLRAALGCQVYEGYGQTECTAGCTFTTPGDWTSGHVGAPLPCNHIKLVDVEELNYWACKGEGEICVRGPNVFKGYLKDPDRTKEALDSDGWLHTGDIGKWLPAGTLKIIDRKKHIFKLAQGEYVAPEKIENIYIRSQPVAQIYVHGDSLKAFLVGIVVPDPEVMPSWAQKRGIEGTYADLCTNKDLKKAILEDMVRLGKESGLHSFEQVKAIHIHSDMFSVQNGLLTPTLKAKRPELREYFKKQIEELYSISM
Chain of UniProt P17544 (P17544 whole entry, looked up): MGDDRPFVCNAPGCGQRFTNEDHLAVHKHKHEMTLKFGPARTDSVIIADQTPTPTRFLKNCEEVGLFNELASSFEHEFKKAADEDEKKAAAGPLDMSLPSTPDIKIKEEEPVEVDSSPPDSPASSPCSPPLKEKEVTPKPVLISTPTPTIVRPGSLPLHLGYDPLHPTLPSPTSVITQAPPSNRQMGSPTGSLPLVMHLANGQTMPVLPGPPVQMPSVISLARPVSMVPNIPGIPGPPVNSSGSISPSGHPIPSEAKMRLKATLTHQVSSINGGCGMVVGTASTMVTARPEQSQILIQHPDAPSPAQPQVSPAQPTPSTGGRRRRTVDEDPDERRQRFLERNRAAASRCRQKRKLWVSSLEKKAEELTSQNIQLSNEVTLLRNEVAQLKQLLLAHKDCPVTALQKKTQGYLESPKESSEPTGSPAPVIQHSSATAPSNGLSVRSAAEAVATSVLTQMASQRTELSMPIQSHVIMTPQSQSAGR
Chain of UniProt Q4L235 (Q4L235 whole entry, looked up): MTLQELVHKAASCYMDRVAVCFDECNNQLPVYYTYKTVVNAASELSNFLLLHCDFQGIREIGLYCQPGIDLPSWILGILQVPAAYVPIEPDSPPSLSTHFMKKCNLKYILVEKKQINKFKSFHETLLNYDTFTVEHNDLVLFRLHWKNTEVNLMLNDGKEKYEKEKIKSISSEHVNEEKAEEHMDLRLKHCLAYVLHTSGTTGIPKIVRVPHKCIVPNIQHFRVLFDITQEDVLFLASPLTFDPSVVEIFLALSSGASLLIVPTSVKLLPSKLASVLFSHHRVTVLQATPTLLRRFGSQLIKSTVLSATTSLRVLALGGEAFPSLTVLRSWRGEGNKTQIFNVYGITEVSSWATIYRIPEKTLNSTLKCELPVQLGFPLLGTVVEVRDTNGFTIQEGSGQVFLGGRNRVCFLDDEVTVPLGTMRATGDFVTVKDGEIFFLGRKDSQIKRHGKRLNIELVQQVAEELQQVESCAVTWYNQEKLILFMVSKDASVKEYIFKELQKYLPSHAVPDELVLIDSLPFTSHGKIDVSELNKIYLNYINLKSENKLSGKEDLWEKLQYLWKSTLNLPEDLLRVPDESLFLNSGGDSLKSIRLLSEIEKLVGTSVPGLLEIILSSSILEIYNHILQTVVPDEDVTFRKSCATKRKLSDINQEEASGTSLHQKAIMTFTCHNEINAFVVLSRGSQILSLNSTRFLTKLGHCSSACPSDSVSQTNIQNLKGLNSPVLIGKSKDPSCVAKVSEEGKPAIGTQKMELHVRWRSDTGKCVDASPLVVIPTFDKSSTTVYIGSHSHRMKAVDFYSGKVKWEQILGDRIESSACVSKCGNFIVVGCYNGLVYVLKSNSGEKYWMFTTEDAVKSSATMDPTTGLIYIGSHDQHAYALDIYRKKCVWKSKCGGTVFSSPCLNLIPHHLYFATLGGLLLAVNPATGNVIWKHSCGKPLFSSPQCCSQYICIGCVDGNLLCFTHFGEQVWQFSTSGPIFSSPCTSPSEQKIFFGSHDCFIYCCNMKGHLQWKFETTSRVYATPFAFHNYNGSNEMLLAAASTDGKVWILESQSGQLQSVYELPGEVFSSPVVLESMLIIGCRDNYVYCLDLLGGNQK
Chain of UniProt Q8N5I2 (Q8N5I2 whole entry, looked up): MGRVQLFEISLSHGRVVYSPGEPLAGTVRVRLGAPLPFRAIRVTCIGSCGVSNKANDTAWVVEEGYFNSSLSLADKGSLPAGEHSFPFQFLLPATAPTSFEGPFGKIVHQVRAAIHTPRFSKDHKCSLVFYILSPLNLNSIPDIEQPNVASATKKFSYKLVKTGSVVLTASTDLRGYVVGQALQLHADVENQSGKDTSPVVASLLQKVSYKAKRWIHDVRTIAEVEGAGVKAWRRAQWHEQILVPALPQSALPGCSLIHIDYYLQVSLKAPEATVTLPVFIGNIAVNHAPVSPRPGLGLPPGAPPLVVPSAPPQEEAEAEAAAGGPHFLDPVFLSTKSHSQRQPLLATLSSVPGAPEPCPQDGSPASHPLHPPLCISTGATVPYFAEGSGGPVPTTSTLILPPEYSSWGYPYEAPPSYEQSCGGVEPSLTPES
Chain of UniProt O14727 (O14727 whole entry, looked up): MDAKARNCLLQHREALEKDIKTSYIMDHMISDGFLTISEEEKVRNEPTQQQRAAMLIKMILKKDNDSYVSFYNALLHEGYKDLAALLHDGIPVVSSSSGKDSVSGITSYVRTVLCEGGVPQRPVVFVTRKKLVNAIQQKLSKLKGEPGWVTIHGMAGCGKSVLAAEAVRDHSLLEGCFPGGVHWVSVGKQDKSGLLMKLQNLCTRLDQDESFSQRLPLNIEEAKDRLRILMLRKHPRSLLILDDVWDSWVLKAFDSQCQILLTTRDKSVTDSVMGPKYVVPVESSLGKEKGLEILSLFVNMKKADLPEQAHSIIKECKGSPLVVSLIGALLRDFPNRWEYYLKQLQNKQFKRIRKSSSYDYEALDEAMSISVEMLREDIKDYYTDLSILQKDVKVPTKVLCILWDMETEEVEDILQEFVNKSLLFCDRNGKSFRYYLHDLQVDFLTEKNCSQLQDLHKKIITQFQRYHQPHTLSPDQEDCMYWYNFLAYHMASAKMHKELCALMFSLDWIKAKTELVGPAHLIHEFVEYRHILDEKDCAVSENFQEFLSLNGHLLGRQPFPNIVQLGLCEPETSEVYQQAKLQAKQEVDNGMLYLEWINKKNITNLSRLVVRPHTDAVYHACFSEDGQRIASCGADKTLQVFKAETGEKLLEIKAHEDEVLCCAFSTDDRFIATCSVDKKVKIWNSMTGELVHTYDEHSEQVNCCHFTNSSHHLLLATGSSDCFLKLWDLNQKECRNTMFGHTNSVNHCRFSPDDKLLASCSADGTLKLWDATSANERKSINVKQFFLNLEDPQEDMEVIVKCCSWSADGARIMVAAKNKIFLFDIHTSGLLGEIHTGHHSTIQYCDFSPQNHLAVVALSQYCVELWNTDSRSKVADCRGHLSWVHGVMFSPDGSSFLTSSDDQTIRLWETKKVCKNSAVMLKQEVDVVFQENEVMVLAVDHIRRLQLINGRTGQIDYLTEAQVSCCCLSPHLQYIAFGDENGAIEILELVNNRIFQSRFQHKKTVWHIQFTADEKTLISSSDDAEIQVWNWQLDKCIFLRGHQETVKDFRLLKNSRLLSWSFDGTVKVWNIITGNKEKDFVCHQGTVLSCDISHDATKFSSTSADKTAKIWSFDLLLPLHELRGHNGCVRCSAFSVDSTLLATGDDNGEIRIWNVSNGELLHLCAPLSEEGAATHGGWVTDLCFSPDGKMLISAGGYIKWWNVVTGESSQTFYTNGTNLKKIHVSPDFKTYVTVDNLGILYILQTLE
Chain of UniProt Q9Y587 (Q9Y587 whole entry, looked up): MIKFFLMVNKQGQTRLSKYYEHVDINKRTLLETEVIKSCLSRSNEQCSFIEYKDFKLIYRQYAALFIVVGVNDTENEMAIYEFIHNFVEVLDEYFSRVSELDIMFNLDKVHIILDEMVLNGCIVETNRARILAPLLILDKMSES
Chain of UniProt Q96F25 (Q96F25 whole entry, looked up): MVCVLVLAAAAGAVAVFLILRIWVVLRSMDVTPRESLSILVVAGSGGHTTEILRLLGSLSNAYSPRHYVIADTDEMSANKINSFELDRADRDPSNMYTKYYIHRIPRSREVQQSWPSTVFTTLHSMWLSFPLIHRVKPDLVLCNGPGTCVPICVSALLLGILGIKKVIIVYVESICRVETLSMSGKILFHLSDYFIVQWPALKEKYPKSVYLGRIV

Row | Target | log2 fold change (bafetinib) | log2 fold change [1] | log2 fold change (nilotinib) | log2 fold change [2] | log2 fold change (dasatinib) | log2 fold change [3] | log2 fold change [4] | log2 fold change [5] | log2 fold change (tipifarnib) | log2 fold change (mubritinib) | log2 fold change [6] | log2 fold change [7] | log2 fold change [8] | log2 fold change (vorinostat) | log2 fold change (citarinostat) | log2 fold change (silmitasertib) | log2 fold change [9] | log2 fold change [10] | log2 fold change [11] | log2 fold change (entinostat)
1 | ALG14 (UniProt Q96F25) | -0.092 | 0.461 (active) | 0.061 | 0.026 | 0.003 | -0.033 | 0.014 | 0.126 | -0.214 | 0.003 | 0.018 | -0.118 | -0.081 | 0.29 | 0.028 | 0.076 | 0.061 | -0.123 | – | –
2 | ATP7B (UniProt P35670) | -0.009 | -0.032 | 0.006 | -0.017 | -0.153 | 0.087 | 0.015 | 0.001 | 0.019 | -0.079 | -0.139 | -0.111 | -0.15 | 0.035 | 0.005 | 0.036 | -0.036 | -0.023 | -0.051 | -0.003
3 | ACTR1B (UniProt P42025) | -0.062 | -0.221 | 0.034 | -0.011 | 0.034 | 0.083 | -0.011 | 0.003 | 0.077 | -0.001 | 0.027 | -0.003 | 0.004 | 0.459 (active) | 0.078 | 0.023 | 0.06 | -0.004 | 0.075 | -0.034
4 | APOH (UniProt P02749) | -1.07 (active) | 0.083 | 0 | 0.031 | -0.281 | 0.392 | 0.145 | -0.167 | 0.085 | -0.346 | -0.109 | -0.414 | 0.065 | 0.354 | -0.149 | 0.565 | – | 0.006 | -0.094 | 0.06
5 | AASDH (UniProt Q4L235) | -0.065 | -0.008 | -0.079 | -0.149 | 0.063 | 0.173 | 0.045 | 0.024 | 0.058 | 0.144 | – | -0.12 | -0.166 | 0.051 | – | 0.036 | -0.064 | – | -0.044 | 0.007
6 | ARRDC1 (UniProt Q8N5I2) | 0.014 | -0.035 | -0.045 | 0.065 | -0.073 | 0.079 | 0 | -0.087 | 0.011 | -0.112 | – | -0.06 | 0.057 | -0.086 | 0.056 | 0.075 | -0.008 | -0.001 | 0.013 | 0.075
7 | ADAMTS5 (UniProt Q9UNA0) | -0.103 | -0.066 | 0.022 | 0.052 | 0.033 | -0.079 | 0.088 | 0.063 | – | 0.154 | -0.065 | 0.074 | -0.071 | 0.056 | 0.074 | -0.064 | – | 0.051 | 0.026 | -0.08
8 | ATR (UniProt Q13535) | -0.036 | -0.028 | -0.07 | 0.036 | -0.123 | -0.054 | 0.012 | 0.039 | -0.022 | -0.013 | 0.002 | 0.044 | -0.089 | 0.057 | 0.039 | 0.035 | -0.058 | -0.066 | -0.003 | 0.017
9 | ACSL6 isoform 1 (UniProt Q9UKU0) | 0.147 | 0.057 | -0.066 | -0.066 | 0.036 | -0.025 | – | 0.014 | – | 0.015 | – | -0.152 | -0.174 | 0.048 | – | -0.077 | -0.421 | – | 0.061 | -0.056
10 | ADD2 isoform 9 (UniProt P35612) | 0.021 | – | – | – | – | – | – | -0.002 | 0.149 | -0.125 | – | -1.2 (active) | – | – | – | -0.225 | – | – | 0 | -0.052
11 | AP4S1 (UniProt Q9Y587) | 0.068 | – | -0.015 | -0.016 | -0.036 | 0.072 | -0.103 | – | 0.076 | -0.013 | 0.039 | -0.11 | 0.019 | – | 0.054 | -0.005 | -0.092 | 0.015 | -0.014 | 0.062
12 | ANGEL1 (UniProt Q9UNK9) | 0.015 | – | – | – | – | – | – | -0.063 | – | – | – | – | -0.004 | – | – | – | – | – | – | –
13 | ACTR3B (UniProt Q9P1U1) | – | 0.035 | 0.036 | -0.082 | – | -0.001 | – | -0.051 | 0.129 | – | – | – | -0.217 | -0.067 | – | – | – | – | – | –
14 | BDH2 (UniProt Q9BUT1) | 0.114 | 0.069 | – | – | 0.031 | – | 0.063 | -0.032 | 0.017 | 0.274 | -0.086 | -0.042 | 0.009 | -0.03 | – | 0.076 | – | – | -0.091 | 0.025
15 | ACVR1 (UniProt Q04771) | – | -0.068 | – | – | 0.041 | – | 0.029 | – | -0.006 | -0.124 | 0.074 | 0 | 0.089 | -0.255 | 0.07 | 0.046 | -0.069 | 0.027 | 0.044 | 0.137
16 | APAF1 (UniProt O14727) | – | 0.042 | -0.058 | -0.015 | -0.121 | -0.268 | -0.122 | -0.016 | -0.152 | -0.032 | 0.033 | -0.116 | -0.104 | 0.048 | 0.093 | -0.116 | -0.062 | -0.016 | 0.016 | 0.031
17 | BAIAP2 isoform 4 (UniProt Q9UQB8) | – | – | – | – | – | – | -0.018 | – | – | – | – | – | – | – | – | – | – | – | 0.019 | -0.095
18 | AIF1 (UniProt P55008) | 0.035 | – | – | – | – | – | – | 0.153 | 0.051 | – | 0.004 | – | 0.021 | – | – | – | 0.068 | – | 0.04 | -0.105
19 | ADD1 isoform 4 (UniProt P35611) | -0.034 | 0.033 | – | – | – | – | 0.114 | – | – | – | – | – | – | 0.05 | – | – | 0.027 | – | – | –
20 | AUH (UniProt Q13825) | -0.102 | 0.024 | – | – | 0.145 | – | -0.072 | 0.007 | -0.011 | 0.048 | 0.011 | -0.023 | 0.103 | 0.018 | -0.103 | -0.061 | – | 0.003 | – | –
21 | ATF7 isoform 6 (UniProt P17544) | 0.02 | – | -0.026 | -0.081 | 0.504 (active) | -0.019 | 0.055 | -0.266 | 0 | 0.018 | 0.138 | -0.123 | 0.268 | – | – | 0.067 | -0.044 | – | -0.113 | -0.045
22 | ADD3 isoform 2 (UniProt Q9UEY8) | – | 0.05 | – | – | -0.116 | – | 0.152 | -0.026 | -0.067 | -0.007 | 0.059 | -0.009 | -0.002 | -0.119 | 0.08 | -0.002 | 0.019 | -0.02 | 0.03 | -0.018
